This is part of a sample that, as a whole, favours compounds with a hit. Of some 83,000 tested, about 20% had one in any assay.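 Cells were grown in 96-well plates and exposed to the test compound at a single concentration for 48 hours; results are reported as percent growth, with values below 10 considered active.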 A number with no mark means an inactive call. Active and inactive are the calls of the source.
These molecules were tested on MDA-MB-468 breast (assay: NCI-60 one-dose screen, 48 h (100 = growth as untreated, 0 = no growth, -100 = all killed)). Settings: 10 µM unless noted.
With `CC(C)c1ccc(Cc2cnc(NC(=O)c3cc(Br)cs3)s2)cc1` the growth was -4.52% (active).
Molecule `Cc1ccc(Nc2nc(N)nc(Nc3ccc4ccccc4c3)n2)cc1` has a growth of 20.2%.
Molecule `CCCn1c(=S)sc2c1nc(C)n1c(Nc3ccccc3)nnc21` has a growth of 51.5%.
In the case of `CC(C)c1cc(N=O)cc(C(C)C)c1O`, the growth is reported as 81.8%.
In the case of `C=C1C(=O)O[C@H]2[C@H]1CC/C(COC(=O)/C=C\C(=O)O)=C\CC[C@@]1(C)O[C@@H]21`, the growth is reported as 110%.
With `O=C(CSc1nnc(-c2ccccc2)o1)Nc1ccc(C(=O)/C=C/c2ccccc2)cc1` the growth was 58.3%.
In the case of `Cc1ccc(Nc2ncnc3c2c(C)nn3-c2ccc([N+](=O)[O-])cc2)cc1`, the growth is reported as 84.2%.
Work on `O=S(=O)(O)c1ccc(F)cc1` yielded a growth of 122%.
`C=CCN1C(=O)c2cccc3c(-c4ccc5c(c4)ncn5C4CCCCC4)ccc(c23)C1=O` gave a growth of 34.6%.
In the case of `Cc1ccc(CSC2=C(Cl)CN(c3ccc(Cl)cc3)C2=O)cc1`, the growth is reported as 83.4%.
In the case of `CN1CCN(Cc2ccc(NC(=O)c3[nH]ncc3Nc3ncnc4[nH]ccc34)cc2)CC1`, the growth is reported as -51.8% (active).
`COc1ccc(/C=C2\N=C(c3cccnc3)N(c3ccccc3)NC2=O)cc1` was tested, and the growth was 94.1%.
Work on `Clc1ccc(-c2nc3ccc(/C(=N\N=C\c4ccccc4)c4ccccc4)cc3[nH]2)cc1` yielded a growth of 79.1%.
With `CN1c2ccccc2Sc2cc(/C=N/Nc3ccnc4cc(Cl)ccc34)ccc21` the growth was 52.7%.
`CC1(C)CC[C@]23CC[C@]4(C)[C@H](CC[C@@H]5[C@@]6(C)CCNCC(C)(C)[C@@H]6CC[C@]54C)[C@H]2[C@H]1OC3` was tested, and the growth was 65.4%.

Source: PubChem BioAssay (NCI)
